Assay outcomes from PubChem BioAssay.
A selection: hits, their analogues and other compounds. The true share with any hit is near 3.9%.
sPLA2-III inh = Blocks human group III sPLA2 activity. QFRET BODIPY PC-A2 liposome hydrolysis, fluorescence. Q9NZ20. hit rate 0.56% among 370,000. inhibition, % at 12.2 µM;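 active = inhibition above mean plus 3 SD of compounds lying within the high and low control bounds, cut at about 19% in these data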
Yeast superoxide = yeast age-related superoxide inhibition as caloric restriction mimetic; S. cerevisiae aged cells, superoxide DHE fluorescence; hits give low values; superoxide response (% of plate mean), % at 10 µM; hit rate 0.18% among 330,000; AID 2690;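 active = superoxide response under a set limit, about three screen SD below normal, cut at about 65% in these data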;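 note: yeast aged for seven days with compound at 30 °C before DHE staining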
PLC-beta3 inh = PLC-beta3 (human) inhibition, primary screen. Q01970. Purified PLC-beta3, fluorogenic substrate, fluorescence. inhibition, % at 12.2 µM. hit rate 0.18% among 370,000. AID 720704; in the data active = inhibition above about 11%
PLC-gamma1 inh = inhibitors of human phospholipase C gamma1. inhibition, % at 12.2 µM. AID 720700. P19174. purified PLC-gamma1, fluorogenic substrate, fluorescence. hit rate 0.84% among 370,000
Target sequence (P19174 whole entry, looked up): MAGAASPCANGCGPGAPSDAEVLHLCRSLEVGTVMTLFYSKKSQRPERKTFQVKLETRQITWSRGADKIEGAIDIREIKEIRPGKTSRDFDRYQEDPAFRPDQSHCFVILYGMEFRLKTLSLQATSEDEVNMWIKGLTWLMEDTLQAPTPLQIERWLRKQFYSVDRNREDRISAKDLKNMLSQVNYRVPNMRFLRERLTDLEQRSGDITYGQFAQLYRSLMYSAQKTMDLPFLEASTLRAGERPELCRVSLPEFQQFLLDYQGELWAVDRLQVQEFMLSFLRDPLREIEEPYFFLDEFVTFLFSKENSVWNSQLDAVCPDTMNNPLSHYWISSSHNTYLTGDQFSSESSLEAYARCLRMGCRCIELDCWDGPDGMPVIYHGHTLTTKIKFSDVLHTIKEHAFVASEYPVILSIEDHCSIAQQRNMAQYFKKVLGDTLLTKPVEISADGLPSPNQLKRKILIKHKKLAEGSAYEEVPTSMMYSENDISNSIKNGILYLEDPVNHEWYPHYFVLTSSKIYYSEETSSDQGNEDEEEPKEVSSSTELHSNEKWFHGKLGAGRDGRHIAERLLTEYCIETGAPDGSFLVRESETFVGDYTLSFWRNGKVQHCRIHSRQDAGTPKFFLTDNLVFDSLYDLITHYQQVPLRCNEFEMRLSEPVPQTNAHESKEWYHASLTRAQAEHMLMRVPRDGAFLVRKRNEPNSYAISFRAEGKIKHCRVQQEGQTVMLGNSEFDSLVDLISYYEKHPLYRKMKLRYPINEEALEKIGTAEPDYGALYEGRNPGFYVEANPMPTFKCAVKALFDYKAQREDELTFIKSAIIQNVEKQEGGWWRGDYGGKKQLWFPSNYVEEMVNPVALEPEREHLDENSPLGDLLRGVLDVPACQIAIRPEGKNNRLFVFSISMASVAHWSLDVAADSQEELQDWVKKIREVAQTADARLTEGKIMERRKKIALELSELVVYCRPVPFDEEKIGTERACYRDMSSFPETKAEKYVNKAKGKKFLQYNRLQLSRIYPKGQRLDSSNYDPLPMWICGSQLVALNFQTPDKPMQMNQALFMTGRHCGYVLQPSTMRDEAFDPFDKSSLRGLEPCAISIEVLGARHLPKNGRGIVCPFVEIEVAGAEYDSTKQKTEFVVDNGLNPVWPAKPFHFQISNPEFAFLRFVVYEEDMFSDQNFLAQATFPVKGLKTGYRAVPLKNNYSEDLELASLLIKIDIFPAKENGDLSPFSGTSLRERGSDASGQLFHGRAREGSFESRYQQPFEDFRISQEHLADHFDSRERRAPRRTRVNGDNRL
AHR activator = activators of human aryl hydrocarbon receptor; P35869; AHR-responsive luciferase reporter cells, luminescence; activation, % at 5 µM; hit rate 2.5% among 320,000; in the data active = activation above about 47%
HIF act = HIF pathway transcriptional activation. hit rate 0.32% among 300,000. U2OS HRE-luciferase reporter, luminescence; normalized: DMSO 0%, desferrioxamine 100%. activation, % at 7.5 µM (by protocol);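 active = mean activation of at least 10% of the iron chelator positive control signal, with at least half of replicates also reaching 10%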
PLCgamma1 ctr = counter-screen for PLC-beta3 inhibitors: inhibitors of human PLC-gamma1 | inhibition, % at 12.3 µM | purified PLC-gamma1, fluorogenic substrate, fluorescence | hit rate 3.1% among 3,300 | shares compounds with PLC-gamma1 inh
PLCbeta3 conf = human PLC-beta3 inhibition, confirmation; shares compounds with PLC-gamma1 inh; purified PLC-beta3, fluorogenic substrate fluorescence; inhibition, % at 12.3 µM; hit rate 1% among 3,300; AID 743261; in the data active = inhibition above about 11%
Each line names hits and unclear results; the compound was inactive in the other large screens (follow-up assays come after a bar, where shown). Cut-off read from the data, not from the text of the source, unless noted: active = inhibition above about 9.5%; inactive = the rest.

CC(=O)N1CCN(C(=S)Nc2ccc(SC(F)F)cc2)CC1	none
O=C(c1ccco1)N1CCN(Cc2nnc(-c3ccccc3F)o2)CC1	PLC-gamma1 inh 9.8 | PLCgamma1 ctr inactive | PLCbeta3 conf inactive
COc1ccccc1Nc1nc(-c2sc(NC(=O)C(C)(C)C)nc2C)cs1	none
CCCCNC(=S)N/N=C1\C(=O)c2cccc3cccc1c23	none
COc1ccc(OCCCC(=O)NCc2ccco2)cc1	PLC-gamma1 inh 15.2 | PLCgamma1 ctr inactive | PLCbeta3 conf inactive
O=C(NCc1cccnc1)c1cc(C2CCCN(C(=O)c3cccs3)C2)on1 (stereo not given)	PLC-gamma1 inh 16.2 (no result: Yeast superoxide, AHR activator, HIF act) | PLCgamma1 ctr inactive | PLCbeta3 conf inactive
Cc1cc(C(=O)OCC(=O)c2cccc([N+](=O)[O-])c2)c2ccccc2n1	PLC-beta3 inh 14 | PLCgamma1 ctr inactive | PLCbeta3 conf inactive
CCCCCn1c(SCC2CCCO2)nc2cc(C(=O)N3CCC(C(N)=O)CC3)ccc2c1=O (stereo not given)	PLC-gamma1 inh 9.6 (no result: HIF act) | PLCgamma1 ctr inactive | PLCbeta3 conf inactive
O=C(O)c1cccc(NC(=S)NC(NC(=O)c2cccc([N+](=O)[O-])c2)C(Cl)(Cl)Cl)c1 (stereo not given)	PLC-gamma1 inh 11 | PLCgamma1 ctr inactive | PLCbeta3 conf inactive
O=C(CSc1ccccc1)N(c1ccc(Br)cc1)c1nccs1	PLC-gamma1 inh 14 | PLCgamma1 ctr inactive | PLCbeta3 conf inactive
O=C(COC(=O)c1c(Cl)cccc1Cl)Nc1cc(Cl)ccc1Oc1ccccc1	PLC-gamma1 inh 11 | PLCgamma1 ctr inactive | PLCbeta3 conf inactive
COc1cccc(/C=C2\CC3(OC(=O)C4CCCC4)CCCN2C3)c1 (stereo not given)	none (no result: Yeast superoxide, AHR activator, HIF act)
O=C(NN=C(c1ccccc1)c1ccccn1)c1ccccc1	PLC-gamma1 inh 9.7 (no result: HIF act) | PLCgamma1 ctr inactive | PLCbeta3 conf inactive
FC(F)(F)c1cc(C(F)(F)F)n2nc(-c3sccc3-n3cccc3)cc2n1	none
O=C1NC(=S)S/C1=C\c1cc(Cl)ccc1Cl	PLC-gamma1 inh 10.8 (no result: Yeast superoxide, AHR activator, HIF act) | PLCgamma1 ctr inactive | PLCbeta3 conf inactive
COc1ccc(S(=O)(=O)Nc2ccc3c(c2)C(=O)N([C@@H](C)CO)C[C@H](C)[C@H](CN(C)S(=O)(=O)c2ccc(F)cc2)O3)cc1	none (no result: HIF act)
CCOc1ccc(CN2CCN(c3ncnc4scc(-c5ccccc5)c34)CC2)cc1	PLC-gamma1 inh 10.0 (no result: AHR activator) | PLCgamma1 ctr inactive | PLCbeta3 conf inactive
O=C(CSc1ncnc2c1oc1ccccc12)Nc1nc2ccccc2s1	PLC-gamma1 inh 9.6 | PLCgamma1 ctr inactive | PLCbeta3 conf inactive
CSc1ccc(-c2cc(=O)c3ccccc3o2)cc1	none
CCOC(=O)C1(C)CCN1C(=O)c1cc(F)ccc1C (stereo not given)	none (no result: Yeast superoxide, AHR activator, HIF act)
CC(C)(C)NCc1cc(Br)ccc1OCc1cccs1	none
CCOc1cc(C(=O)N2CCC(CC3CC(c4ccc(Cl)cc4)=NO3)(C(=O)NCC3CCCCC3)CC2)cc(OCC)c1OCC (stereo not given)	PLC-beta3 inh 11.4 | PLCgamma1 ctr inactive | PLCbeta3 conf inactive
C[C@@H]1CCCCO[C@@H](CN(C)S(=O)(=O)c2ccccc2)[C@@H](C)CN([C@H](C)CO)C(=O)c2cc(NS(=O)(=O)c3ccc(F)cc3)ccc2O1	PLC-gamma1 inh 16.6 (no result: Yeast superoxide, AHR activator, HIF act) | PLCgamma1 ctr inactive | PLCbeta3 conf inactive
Cc1ccc([N+](=O)[O-])cc1S(=O)(=O)Nc1cccc(S(=O)(=O)NC2=NCCC2)c1	PLC-gamma1 inh 9.6 (no result: HIF act) | PLCgamma1 ctr inactive | PLCbeta3 conf inactive
CC(C)(C)OC(=O)NCCc1ccccc1/C=C/S(=O)(=O)NCc1ccccc1	none (no result: Yeast superoxide, AHR activator, HIF act)
COc1ccc(NC(=O)C(OC(=O)c2cnc(C)cn2)c2ccccc2)cc1Cl (stereo not given)	none
CN(C)C(=O)C[n+]1ccc(C(N)=O)cc1	none
COC(=O)[C@]12CCCCC=C1N(Cc1ccc3c(c1)OCO3)C(=O)[C@H](CC(=O)NCc1cccc3ccccc13)C2	none (no result: Yeast superoxide, AHR activator, HIF act)
CC(Oc1ccccc1)C(=O)Nc1nc(-c2ccccn2)cs1 (stereo not given)	none (no result: Yeast superoxide, AHR activator, HIF act)
CCOc1cccc(N(C(=O)C2COc3ccccc3O2)C(C(=O)NC2CCCCC2)c2ccc(O)cc2)c1 (stereo not given)	PLC-beta3 inh 11 | PLCgamma1 ctr inactive | PLCbeta3 conf inactive
Cc1ccccc1NC(=O)C1CC(=O)N(c2ccccc2F)C1 (stereo not given)	PLC-beta3 inh 11 | PLCgamma1 ctr inactive | PLCbeta3 conf inactive
COc1ccccc1CNc1ncccn1	PLC-gamma1 inh 9.7 | PLCgamma1 ctr inactive | PLCbeta3 conf inactive
O=C(NCc1ccccc1)c1n[nH]nc1-c1ccccc1O	PLC-gamma1 inh 17 | PLCgamma1 ctr 16 | PLCbeta3 conf inactive
Cc1cc(NC(=O)CSCC(=O)OCc2nnc(-c3ccc(F)cc3)o2)no1	none (no result: HIF act)
Cc1cccc(NC(=S)N2CCC(N(C)CC3CCCO3)CC2)c1 (stereo not given)	PLC-gamma1 inh 9.7, HIF act inconclusive | PLCgamma1 ctr inactive | PLCbeta3 conf inactive
Cc1ccc(NP(=O)(c2ccc(N(C)C)cc2NC(=O)c2cccs2)N2CCOCC2)cc1 (stereo not given)	PLC-beta3 inh 14.0, AHR activator 58.9 | PLCgamma1 ctr inactive | PLCbeta3 conf inactive
COC(=O)CC#C[C@H](C)[C@@H](NS(C)(=O)=O)C(C)(C)COCc1ccccc1	none (no result: Yeast superoxide, AHR activator, HIF act)
CCCCOc1ccc(-c2nnc(-c3ccncc3)o2)cc1	none
Cc1c(N)cccc1Cl	none (no result: Yeast superoxide, AHR activator, HIF act)
COc1cccc(C(=O)Nc2cccc(C(=O)N3CCOCC3)c2)c1	none
CCNc1ccc(C(=O)OCC(=O)N(Cc2ccccc2)C(C)(C)C)cc1[N+](=O)[O-]	none
C/C(=N/NC(=O)c1ccc(C(C)(C)C)cc1)c1ccccn1	none
COc1ccc(OC)c(NC(=O)CCC(=O)Nc2nnc(C(C)C)s2)c1	PLC-gamma1 inh 12.4 | PLCgamma1 ctr inactive | PLCbeta3 conf inactive
Cc1ccc(NC(=O)N(Cc2cc3cc(C)cc(C)c3[nH]c2=O)CC2COCCO2)cc1 (stereo not given)	none
CC1(CCc2ccccc2)NC(=O)NC1=O (stereo not given)	none (no result: Yeast superoxide, AHR activator, HIF act)
COc1ccccc1NC(=O)Nc1nnc(C(C)c2ccccc2)s1 (stereo not given)	none
COc1ccccc1-c1cc(C(F)(F)F)nc(N2CCCC2)n1	none
Cc1ccc(C(=O)C[n+]2cccc3ccccc32)cc1	none
NS(=O)(=O)c1cccc(NC(=O)CCSc2ccccc2Cl)c1	none
Cc1ccc(/C=N/Nc2nncn2N)cc1	PLC-gamma1 inh 10.8 | PLCgamma1 ctr inactive | PLCbeta3 conf inactive
